Measured values: article PMC5540273 (PLoS ONE, 2017)

How the values were obtained:
Settings in all cases: concentration: 1 μM, replicates: in singlicate; n = 1
[1] = test system: MERTK
[2] = test system: MET
[3] = test system: T1, MINK
T1 construct: gene MINK1

[4] = test system: MKK7
[5] = test system: MKNK1
[6] = test system: MKNK2
[7] = test system: T2, MLCK
T2 construct: gene MYLK3

[8] = test system: T3, MLK1
T3 construct: gene MAP3K9

[9] = test system: MLK2
[10] = test system: MLK3
[11] = test system: MRCKA
[12] = test system: T4, MRCKB
T4 construct: gene CDC42BPB

[13] = test system: MST1R
[14] = test system: T5, MST1
T5 construct: gene STK4

[15] = test system: T6, MST2
T6 construct: gene STK3

[16] = test system: T7, MST3
T7 construct: gene STK24

[17] = test system: MST4
[18] = test system: MTOR
[19] = test system: MUSK
[20] = test system: MYLK2
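Also: KINOMEscan kinase panel screen.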

Compound	%Inh [1] [%]	%Inh [2] [%]	%Inh [3] [%]	%Inh [4] [%]	%Inh [5] [%]	%Inh [6] [%]	%Inh [7] [%]	%Inh [8] [%]	%Inh [9] [%]	%Inh [10] [%]	%Inh [11] [%]	%Inh [12] [%]	%Inh [13] [%]	%Inh [14] [%]	%Inh [15] [%]	%Inh [16] [%]	%Inh [17] [%]	%Inh [18] [%]	%Inh [19] [%]	%Inh [20] [%]
CSc1ccc(NC2=C(c3ccccc3Cl)C(=O)NC2=O)cc1 [SB-342411]	0	0	2	39	100	0	0	9	0	4	0	0	27	6	0	0	8	13	0	8
Nc1nc(-c2ccc3c(N)n[nH]c3c2)cc(N2CCCCC2)n1 [GSK2228768]	0	0	0	0	0	23	0	0	0	0	0	0	11	0	0	0	0	0	3	0
FC(F)(F)c1ccc(-c2cc(-c3c[nH]nc3-c3ccccn3)ccn2)cc1 [GW599550]	0	14	75	0	7	0	7	10	0	21	19	0	33	17	8	8	0	13	14	13
Clc1cccc(-c2nc(Nc3ccncc3)c3ccccc3n2)c1 [GW873004]	7	33	16	0	18	0	0	2	16	0	3	42	0	27	45	9	0	36	0	0
N#Cc1ccc(Oc2ccc(Nc3ncnc4cc[nH]c34)cc2Cl)cc1	0	11	31	0	0	20	8	0	0	0	12	32	11	10	19	24	0	13	6	16
Cl.Cl.c1ccc(-c2cc3ccncc3cc2OC2CCNCC2)cc1 [GSK1122999]	46	0	6	0	29	4	10	0	0	23	52	17	53	21	6	12	0	12	13	20
O=C(CCO)NCCn1ccc2ncnc(Nc3ccc(Oc4cccc(C(F)(F)F)c4)c(Cl)c3)c21	0	0	0	0	0	12	0	0	0	0	0	2	0	0	0	0	0	31	0	0
CNc1nccc(-c2c(-c3ccc(F)cc3)ncn2C2CCN(C)CC2)n1 [SB-222903]	0	6	43	0	0	0	0	0	31	0	0	5	0	0	0	0	0	18	0	0
O=C(Nc1ccccc1F)NC1CCN(c2ccnc(Nc3ccc(F)cc3)n2)C1 (stereo not drawn) [GSK1379722]	6	0	0	0	7	23	10	0	0	9	15	0	38	0	0	0	0	17	2	12
OCCOCCn1ccc2ncnc(Nc3ccc(Oc4cccc(Cl)c4)c(Cl)c3)c21	0	0	0	0	0	3	0	0	37	22	0	0	0	0	0	0	0	46	0	0
Clc1ccc(-c2cc(-c3c[nH]nc3-c3ccccn3)ccn2)cc1 [GW681251]	27	0	78	30	0	3	0	0	0	0	0	1	0	0	0	0	0	20	12	0
Cc1ccc(O)cc1Nc1cc(C(F)(F)F)nc2ccc(-c3ccncc3)cc12 [GW630823]	21	6	0	0	0	0	12	4	2	0	0	0	19	0	44	18	0	0	0	4
COc1ccc(Nc2nccc(N3CCC(NC(=O)c4cccc(NC(C)=O)c4)C3)n2)cc1 (stereo not drawn) [GSK1379732]	24	0	17	0	0	12	31	0	0	12	0	0	34	0	10	13	0	8	0	8
CCCc1ccc(S(=O)(=O)NC2CCN(c3ccnc(Nc4ccc(OC)cc4)n3)C2)cc1 (stereo not drawn) [GSK1379737]	16	0	0	0	0	6	11	0	0	4	10	0	39	65	0	0	0	28	9	0
Fc1cccc(COc2ccc(Nc3ncnc4cc[nH]c34)cc2Cl)c1	0	8	34	0	19	10	0	9	0	32	10	0	30	16	19	23	0	0	10	0
Nc1nc(-c2ccc3c(N)n[nH]c3c2)cc(N2CCC[C@@H](C(=O)Nc3ccccc3)C2)n1.O=C(O)C(F)(F)F.O=C(O)C(F)(F)F [GSK2288359]	0	0	0	0	11	1	0	0	0	0	2	0	14	0	30	0	0	15	4	5
CN1CCC(n2cnc(-c3ccc(F)cc3)c2-c2ccnc(NC3CCNCC3)n2)CC1 [SB-229482]	0	0	0	11	0	32	0	38	5	0	6	0	33	3	24	0	0	0	0	21
CC(C)(C)OC(=O)NC1CCCN(c2cc(-c3ccc4c(N)n[nH]c4c3)nc(N)n2)C1 (stereo not drawn) [GSK2286096]	18	0	11	0	12	10	0	0	0	0	9	0	31	0	0	6	0	8	0	24
Nc1nc(-c2ccccn2)c(-c2ccnc3ccccc23)s1 [GW548057]	2	0	56	14	1	0	0	0	0	0	8	0	50	0	0	16	0	31	0	9
O=C(Nc1n[nH]c2nc(-c3ccco3)c(Br)cc12)c1ccc(CN2CCCC2)cc1.O=C(O)[C@H](O)[C@@H](O)C(=O)O [SB-742352]	22	0	0	0	0	0	69	0	0	10	0	0	0	0	17	0	9	0	9	96.3
Oc1ccc2ncnc(Nc3ccc(OCc4ccccc4)cc3)c2c1 [GI262866]	34	5	0	0	0	15	0	0	24	0	12	0	13	59	0	0	0	11	17	0
